Bioassay records from PubChem.
dFosB act-1 – activators of mouse delta FosB homodimer. 340,000 tested, 0.99% active. AID 493131. activation, % at 25 µM. purified delta FosB, TAMRA-CDK5 oligo fluorescence polarization; percent of positive-control signal above neutral wells;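 active means mean activation above about 17%, with every replicate also reaching it, limit read from the data, passing the limit was not always enough; inconclusive means only one of the two conditions met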
Target sequence (P13346 whole entry, looked up): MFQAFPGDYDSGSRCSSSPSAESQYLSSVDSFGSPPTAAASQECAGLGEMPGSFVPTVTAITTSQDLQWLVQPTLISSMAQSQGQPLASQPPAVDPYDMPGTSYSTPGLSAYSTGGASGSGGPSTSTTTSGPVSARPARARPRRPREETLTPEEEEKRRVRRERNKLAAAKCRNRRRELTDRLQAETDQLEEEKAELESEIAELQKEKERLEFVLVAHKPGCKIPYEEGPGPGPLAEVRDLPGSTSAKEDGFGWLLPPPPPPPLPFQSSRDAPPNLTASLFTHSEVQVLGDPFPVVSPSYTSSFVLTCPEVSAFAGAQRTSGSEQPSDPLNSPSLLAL
UBC13 inh – human UBC13 polyubiquitination inhibition; 330,000 tested, 0.47% active; UBC13 polyubiquitin chain formation, TR-FRET; AID 485273; inhibition, % at 20 µM; P61088; in the data active means inhibition above about 45%, passing the limit was not always enough; inconclusive means no clear call, values can overlap the other calls
Target sequence (P61088 whole entry, looked up): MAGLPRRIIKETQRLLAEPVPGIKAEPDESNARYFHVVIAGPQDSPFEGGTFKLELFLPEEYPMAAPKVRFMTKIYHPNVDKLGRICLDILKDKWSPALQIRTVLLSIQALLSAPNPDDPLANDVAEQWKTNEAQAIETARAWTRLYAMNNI
NR3A LBD binder – modulators (binders) of human NR3A ligand-binding domain; NR3A LBD differential scanning fluorimetry, Tm shift; 0% = protein alone, 100% = glycine-bound protein; Tm shift relative to glycine control, % at 25 µM; 340,000 tested, 2.5% active; AID 1259313;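 active means melting temperature shift of at least 10% of the positive control shift, at one fixed dose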
Yeast superoxide – lowers age-related superoxide in aged yeast cells; superoxide response (% of plate mean), % at 10 µM; S. cerevisiae aged cells, superoxide DHE fluorescence; stronger effect = lower value; 330,000 tested, 0.18% active;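 active means superoxide response under a set limit, about three screen SD below normal, cut at about 65% in these data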;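 further: yeast aged for seven days with compound at 30 °C before DHE staining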
NALP1 inh – blocks the NALP1 inflammasome reconstituted in yeast. S. cerevisiae NALP1/ASC/caspase-1 growth, X-gal OD620, 72 h. inhibition, % at 10 µM. 280,000 tested, 0.61% active. AID 2071; in the data active means inhibition mostly above about 24%, no sharp cut-off; inactive means mostly below about 32%
dFosB act-2 – delta FosB (mouse) homodimer activation | shares compounds with dFosB act-1 | purified delta FosB, TAMRA-CDK5 oligo fluorescence polarization; normalised: neutral wells 0, positive control 100 | activation, % at 24.9 µM | 2,400 tested, under 10 active;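 active means highest replicate activation at or above 34% and every replicate reaching that threshold; inconclusive means meets only one of the two criteria; inactive means meets neither criterion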;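 further: higher polarization means more probe DNA bound by delta FosB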
Numbers stand for hits; – = inactive; ? = inconclusive; · = not tested or not shown. Hits are enriched below; roughly 4.3% of the tested compounds scored in any of these assays.

SMILES | dFosB act-1 | UBC13 inh | NR3A LBD binder | Yeast superoxide | NALP1 inh | dFosB act-2
Cc1c(Cc2ccc3c(c2)OCO3)sc(NC(=O)c2ccccc2)c1C(N)=O | 38.5 | – | – | – | – | –
COc1ccc(C(=O)Nc2nnc(S(=O)(=O)Cc3ccccc3)s2)cc1 | 23 | – | – | – | – | –
CC[C@H](C)[C@H](NC(=O)c1ccccc1)C(=O)Nc1ccc(S(=O)(=O)Nc2cc(C)nc(C)n2)cc1 | – | – | – | – | – | ·
O=C(CC1S/C(=N/N=C/c2cccs2)NC1=O)Nc1ccccc1F (configuration not stated) | 32 | – | – | – | – | –
CC(C)(C)C(=O)Nc1cccc(OC(F)(F)C(F)Cl)c1 (configuration not stated) | – | – | – | – | – | ·
COc1ccc(C(=O)NCCCCCCNC(=O)c2ccc(OC)cc2)cc1 | – | – | – | – | – | ·
O=C(CSc1nnc(NC(=O)c2ccco2)s1)Nc1ccc(F)cc1 | 18.9 | – | – | – | – | –
COc1ccccc1CCC(=O)Nc1ccc(S(=O)(=O)Nc2nccs2)cc1 | – | – | – | – | · | ·
NS(=O)(=O)c1ccc(CCNC(=O)c2ccc[nH]c2=S)cc1 | – | – | – | – | – | ·
N#C/C(=C\c1ccc[nH]1)C(=O)Nc1ccccc1Cl | 65.7 | – | – | – | – | –
CC(C)c1ccc(NC(=O)C2CC(=O)Nc3nc4ccccc4n32)cc1 (configuration not stated) | 81.3 | – | – | – | · | –
O=C(C[C@H]1C/C=C\C[C@H](Cc2ccc(F)cc2)C(=O)O[C@@H](c2ccccc2)CNC1=O)N[C@@H](CO)Cc1ccccc1 | – | – | – | – | · | ·
O=C(Cn1cnc([N+](=O)[O-])c1)c1ccc(Cl)cc1 | – | – | – | – | · | ·
O=C1CC(C(=O)Nc2ccc(Cl)cc2)n2ncnc2N1 (configuration not stated) | – | – | – | – | – | ·
O=C(Cn1ccc(NC(=O)OCc2ccccc2)nc1=O)NCCCN1CCCC1=O | – | – | – | – | · | ·
O=c1[nH]c(/C(Cl)=C/c2cc(Cl)ccc2O)nc2cc(Cl)ccc12 | 31.4 | – | 38.9 | – | – | –
Cc1cc(C)nc(NS(=O)(=O)c2ccc(N=Cc3c(C)[nH]n(-c4ccccc4)c3=O)cc2)n1 | – | – | – | – | – | ·
O=Cc1c(Sc2ccccc2)nc2ccccn2c1=O | – | – | – | – | – | ·
COc1ccc(Cn2c(=N)c(C(=O)NC3CCCCC3)cc3c(=O)n4ccccc4nc32)cc1 | 34 | – | – | – | – | –
CCN1CCN(c2cc(C)c3cc(NC(=S)NCCN(C)C)ccc3n2)CC1 | 20 | – | – | – | – | –
CCOc1cccc2sc(N(CCCN(C)C)C(=O)c3ccc(S(=O)(=O)N4CCCCCC4)cc3)nc12 | – | – | – | – | – | ·
CC(=O)c1cccc(NC(=O)Cc2coc3cc4c(cc23)CCC4)c1 | 41.0 | – | – | – | – | –
CC(C)(C)OC(=O)N/N=C/c1c[nH]c2ccccc12 | – | – | – | – | – | ·
Cc1ccc(C(=O)CSc2nnc3n2CCCCC3)s1 | – | – | – | – | · | ·
Cc1ccc(-n2nnnc2SCC(=O)Nc2ccc3c(c2)COC3=O)cc1C | 53.6 | – | – | – | – | –
SMILES | dFosB act-1 | UBC13 inh | NR3A LBD binder | Yeast superoxide | NALP1 inh | dFosB act-2
Cc1cc(SCC(=O)N/N=C/c2cccnc2)nc2c(C)cccc12 | 67.2 | – | – | – | – | –
COc1ccc(NC(=O)CCCn2c(=O)c3sccc3n(Cc3ccc(C)cc3)c2=O)cc1 | 29.2 | – | – | – | – | –
COC(=O)C(Cc1ccccc1)NC(=O)c1ccc(NS(=O)(=O)c2ccc3[nH]c(=O)[nH]c3c2)cc1 (configuration not stated) | – | – | – | – | · | ·
COC(=O)c1ccccc1-c1cn(C)c2ccccc2c1=O | – | – | – | – | – | ·
CC(=O)Nc1ccc(S(=O)(=O)NCCS(=O)(=O)N2CCN(c3ccccc3F)CC2)cc1 | 21.6 | – | – | – | – | –
CCCNC(=O)c1oc2ccc3c(c2c1C)C=CC(C)(C)O3 | – | – | – | – | – | ·
CSc1ccc(C2=CC(=O)C[C@H](c3ccc(Cl)cc3)C2)cc1 | – | – | – | – | · | ·
Cc1cc(Br)cc(C)c1OCC(=O)NNC(=O)CCC(=O)NCc1ccccc1 | 49 | – | – | – | – | –
O=C(N/N=C/c1ccncc1)c1ccc(NC(=O)c2ccc(Cl)cc2)cc1 | 65.2 | – | – | – | – | –
O=C(COC(=O)c1cccc(Br)c1)NCc1ccco1 | – | – | – | – | · | ·
O=C(Cn1nc(C(=O)O)c2ccccc2c1=O)Nc1ccccc1C(F)(F)F | 77.5 | – | – | – | – | –
Cc1ccc(NC(=O)C2CC(=O)n3c(nc4ccccc43)N2)cc1Cl (configuration not stated) | 31.3 | – | – | – | – | –
Nc1ncnc(Nc2ccc(F)cc2)n1 | – | – | – | – | – | ·
CC(C)c1ccc(N(C(=O)c2snc(C(N)=O)c2N)C(C(=O)NC2CCCC2)c2ccncc2)cc1 (configuration not stated) | 40.2 | – | – | – | – | –
COc1ccc(-c2noc(CSc3nc(N)c(-c4ccccc4)c(=O)[nH]3)n2)cc1 | 62 | – | – | – | – | –
CC(C)C[C@@H](CN1CCCC1CN1C(=S)NC[C@@H]1Cc1ccc(O)cc1)N1C[C@H](Cc2ccccc2)N(CC2CCCCCC2)C1=S (some centres not stated) | 45 | · | 12 | · | · | –
NC(=O)C1CCN(C(=O)c2ccc3c(=O)n(Cc4ccco4)c(SCC(=O)c4ccccc4)nc3c2)CC1 | 36 | – | – | – | – | –
Cc1cccc(C)c1NC(=O)COC(=O)c1cc(=O)[nH]c2ccccc12 | 42 | – | – | – | · | –
O=C(Nc1ccc(Cl)cc1)Nc1nc(-c2sccc2Br)cs1 | 27 | – | – | – | – | –
Cc1cc(N2CCCC2)nc2ccc(NC(=S)NCCCN3CCC(C)CC3)cc12 | 46 | – | – | – | – | –
O=C(CCc1nc(-c2ccccc2)c(-c2ccccc2)o1)OCc1ccc(Br)cc1 | – | – | – | – | – | ·
COc1ccc(-c2ccc3c(N)c(C(=O)c4ccc(OC)c(OC)c4)sc3n2)cc1 | 30 | – | – | – | – | –
